Records with an inconclusive call do not appear. Calls of active or inactive are those of the source. Calls follow the shape of the dose curve; as a rule, active = well fitted activation curve with a large enough effect in the repeat runs; inconclusive = weak or mixed curves; inactive = no such curve, though single readings can be large or run the other way. Starred links: 1 amine or outer side, 2 acyl side, 3 side chain; linkers in the order of their positions; H or OH if unused. Positions of bridges follow the written chain, without caps; N, C: chain ends. Non-standard residues stand in square brackets, D forms with d. Residues, ends and D or L forms follow the SMILES beside them. Chains are numbered I, II in the order given. Actinocin(9to1) = Cc1c2oc3c(C)ccc(C(=O)[*:1])c3nc-2c(C(=O)[*:2])c(N)c1=O; NMeV = CN[C@H](C(=O)O)C(C)C; Sar = CNCC(=O)O
biological target: Nuclear receptor subfamily 1 group I member 2 (Homo sapiens) (UniProt O75469); assay: CYP3A4 induction through human pregnane X receptor (PXR) by small molecules, qHTS assay (AID 1346984); settings: DPX-2 HepG2 PXR, CYP3A4-luciferin luminescence, 24 h; series mostly up to 46.1 µM; activation: at the top concentration; also: nearly all actives have a fitted effect of over 40% in size
Source text: National Center for Advancing Translational Sciences [NCATS]
NIH Chemical Genomics Center [NCGC]
U.S. Environmental Protection Agency [EPA]
National Institutes of Environmental Health Sciences [NIEHS]
National Toxicology Program [NTP]
The Pregnane X receptor (PXR), a ligand activated nuclear receptor plays a critical role in the regulation of genes involved in drug metabolism and transporters. Activation of PXR is responsible for unwanted adverse drug reactions. PXR binds xenobiotics and when compounds interact with PXR enhances the expression of CYP3A genes. Identifying the compounds with the potential for PXR activation and CYP3A4 induction can be of importance in improving the efficacy of drugs with less toxicity and avoiding drug-drug interactions.
DPX-2 (Puracyp, Inc.) cell lines, used for screening against human PXR activation has HepG2 cells co-transfected with a PXR response element and a luciferase construct containing CYP3A4 promoter. Increase in luciferase activity can be used to identify the compounds that cause the induction of CYP3A4.
DPX-2 cells were dispensed at 2,000 cells per well in 5uL of assay medium into white, solid-bottom 1536-well plates using a Multidrop Combi dispenser (Thermo Scientific). The assay plates were incubated at 37C for 5hr before transferring 23nL of test compounds dissolved in DMSO and positive control via Pintool station (Wako). The assay plates were incubated at 37C for 24hr. After 24hr compound treatment, 1uL of 3uM (final concentration) P450 substrate (P450-Glo CYP3A4 screening system with Luciferin-IPA, Promega) was added by a Flying Reagent Dispenser (FRD, Aurora Discovery). The assay plates were incubated for 3hr at 37C. Then 5ul One-Glo assay reagent (Promega) was added to each plate by an FRD and following 30 min incubation at room temperature, luciferase activity was quantified on a ViewLux plate reader (Perkin Elmer).
% is scaled to controls: 0 for no effect and ±100 for the full control effect; potency is read from the fitted curve at half-maximal effect.

Structure (SMILES) | activation | Potency
CC(C)CCCCCCc1ccc(O)cc1 | 23.9% (inactive) | 
O=C1OC2(c3ccc(O)cc3Oc3cc(O)ccc32)c2ccccc21 |  | 14.1 µM (active)
NCCCCCC(=O)O | 1.7% [at 20.6 µM] (inactive) | 
O=C1NCC2(CCN(CCc3ccccc3)CC2)O1 | -10% (inactive) | 
Nc1nc(=S)c2[nH]cnc2[nH]1 | -21.6% (inactive) | 
NNCCc1ccccc1 | 2.64% [at 20.6 µM] (inactive) | 
Cc1c2oc3c(C)ccc(C(=O)N[C@@H]4C(=O)N[C@H](C(C)C)C(=O)N5CCC[C@H]5C(=O)N(C)CC(=O)N(C)[C@@H](C(C)C)C(=O)O[C@@H]4C)c3nc-2c(C(=O)N[C@@H]2C(=O)N[C@H](C(C)C)C(=O)N3CCC[C@H]3C(=O)N(C)CC(=O)N(C)[C@@H](C(C)C)C(=O)O[C@@H]2C)c(N)c1=O (I: T[dV]P[Sar][NMeV] / II: T[dV]P[Sar][NMeV]; ester I:1-I:C, II:1-II:C; linker I:N-II:N via Actinocin(9to1)) | 1.54% (inactive) | 
CC(=O)OCC1=C(C(=O)O)N2C(=O)[C@@H](NC(=O)Cc3cccs3)[C@H]2SC1 | -5.09% (inactive) | 
COC(c1ccccc1)(c1ccccc1)[C@H](Oc1nc(C)cc(C)n1)C(=O)O | 2.9% (inactive) | 
N[C@@H]1CONC1=O | -3.09% (inactive) | 
CCn1cc(C(=O)O)c(=O)c2cc(F)c(N3CCNC(C)C3)c(F)c21 (stereo unspecified) | -8.74% (inactive) | 
CCOc1ccccc1C(N)=O | -8.96% (inactive) | 
NC(=Nc1ccccc1)Nc1ccccc1 | -33.9% (inactive) | 
O=S(=O)(O)c1ccc2nc(-c3ccccc3)[nH]c2c1 | -21.5% (inactive) | 
CCN(CC)C(=O)Nc1ccc(OCC(O)CNC(C)(C)C)c(C(C)=O)c1 (stereo unspecified) | 4% (inactive) | 
COc1cc(C(=S)N2CCOCC2)ccc1O | 1.28% (inactive) | 

Structure (SMILES) | activation | Potency
CC(C)CCOC(=O)c1ccc(N(C)C)cc1 | 4.23% (inactive) | 
COc1nc(C)nc(Cl)c1NC1=NCCN1 | 2.51% [at 20.6 µM] (inactive) | 
[Cl][In]([Cl])[Cl] | -1.29% (inactive) | 
CC(=O)N[C@@H](CS)C(=O)O | -7.37% (inactive) | 
CC(C)(C)NCC(O)c1cc(O)cc(O)c1 (stereo unspecified) | -4.69% (inactive) | 
CC(=O)O[C@]1(C(C)=O)CC[C@H]2[C@@H]3C[C@H](C)C4=CC(=O)CC[C@]4(C)[C@H]3CC[C@@]21C | -19.4% (inactive) | 
OCC(CO)N[C@H]1C[C@](O)(CO)[C@@H](O)[C@H](O)[C@H]1O | -7.3% (inactive) | 
CC[C@H]1CN2CCc3cc(OC)c(OC)cc3[C@@H]2C[C@@H]1C[C@H]1NCCc2cc(OC)c(OC)cc21 | -42.6% (inactive) | 
CCC(C)(Oc1ccc(C2(c3ccc(OC(C)(CC)C(=O)O)cc3)CCCCC2)cc1)C(=O)O (stereo unspecified) | -2.2% (inactive) | 
Cc1ccnc2c1NC(=O)c1cccnc1N2C1CC1 | -3.06% (inactive) | 
CCCNC(C)C(=O)Nc1ccccc1C (stereo unspecified) | -0.277% (inactive) | 
CN(C)c1ccc2nc3ccc(=[N+](C)C)cc-3sc2c1 | -17.1% (inactive) | 
Cc1ccc(-c2cc(C(F)(F)F)nn2-c2ccc(S(N)(=O)=O)cc2)cc1 |  | 14.1 µM (active)
COc1ccc(Cc2cnc(N)nc2N)cc1OC | -1% (inactive) | 
O=c1n(CC2CO2)c(=O)n(CC2CO2)c(=O)n1CC1CO1 (stereo unspecified) | -12.5% (inactive) | 

Reference: PubChem BioAssay (Tox21)
